Source: PubChem BioAssay (National Center for Advancing Translational Sciences (NCATS))
Giardia kill – kills Giardia lamblia; 340,000 compounds, 0.15% hits; AID 540267; activity change, % at 7.66 µM, hits read low; Giardia lamblia trophozoite viability; in the data active = activity change below about -80%; inconclusive = between about -30% and that limit;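 note: parasites exposed to compound for two days anaerobically before the ATP read; % is set by controls: 0 for no effect and ±100 for the full control effect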
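Trophozoite viability was measured as ATP-dependent luminescence, read 15-30 min after reagent addition. Before that, parasites at 100 cells/well were exposed to compounds for 48 h, anaerobically, at 37 deg C.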
RORgamma inh – inhibitors of mouse ROR gamma transcriptional activity; P51450; Drosophila S2 Gal4-RORgamma UAS-luciferase reporter, 20 h; Potency, µM (top dose mostly 53.6 µM), for inactives: at the highest dose activity change, negative = inhibition, usual class: inhibitors; 310,000 compounds, 5.4% hits; AID 2551; note: potency is the fitted concentration of half-maximal effect; % is set by controls: 0 for no effect and ±100 for the full control effect; nearly all actives have a fitted effect of over 60% in size
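A Gal4/UAS one-hybrid system in insect cells: metallothionein-promoter Gal4–ROR gamma fusion plus Photinus luciferase reporter. Copper sulfate 700 uM final, 20 hr ambient incubation, luminescent detection after 10 min with reagent.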
Integrin act MD – activates integrin-mediated alleviation for muscular dystrophy; alpha7betagal myoblasts, beta-gal FDG fluorescence, 48 h; Potency, µM (highest dose often 38.3 µM), inactives show at the top dose activation, hits mostly activators; 350,000 compounds, 0.064% hits;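 note: potency is the fitted concentration of half-maximal effect; 100% = response of the positive control SU9516; nearly all actives have a fitted effect of over 60% in size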
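alpha7betagal+/- myoblasts (passage 13, 250/well) treated 48 h at 37C with compounds at 1:260 dilution of DMSO stock. Lysed, then beta-galactosidase activity read as FDG fluorescence (ex 480/em 540) after 30 min, with pre-read for autofluorescence.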
Gal4-VP16 FLuc – inhibits Gal4-VP16 luciferase reporter, ROR gamma counter-screen. Potency, µM (highest dose often 53.6 µM), without a hit: at the highest dose activity, negative = inhibition, hits mostly inhibitors. 310,000 compounds, 3.5% hits. Drosophila S2 Gal4-VP16 UAS-luciferase, luminescence, 20 h. AID 2546;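 note: Gal4-VP16 expression switched on by copper sulfate through the metallothionein promoter; potency is the fitted concentration of half-maximal effect; % is set by controls: 0 for no effect and ±100 for the full control effect; nearly all actives have a fitted effect of over 50% in size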
ERG-DNA inh – ERG Ets/DNA interaction inhibition | AID 624246 | Potency, µM (doses to about 76.9 µM), for the others: top-dose FP activity, negative = inhibition, actives largely listed as inhibitors | 370,000 compounds, 0.028% hits | fluorescence polarization, His-ERG Ets domain / labelled DNA | P11308; active = well fitted inhibition curve with a large enough effect in the polarisation, with a control signal flat; inconclusive = small, poorly fitted or top-dose-only effect, or effect the other way, or a change in a side signal; inactive = no such curve, though single readings can be large or run the other way; the % refers to the polarisation;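 note: polarization taken with two DNA probes labelled with fluorescein and Texas red; potency is the fitted concentration of half-maximal effect; % of control where 0% means no effect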
Target sequence (P11308 whole entry, looked up, the tested form may be a part): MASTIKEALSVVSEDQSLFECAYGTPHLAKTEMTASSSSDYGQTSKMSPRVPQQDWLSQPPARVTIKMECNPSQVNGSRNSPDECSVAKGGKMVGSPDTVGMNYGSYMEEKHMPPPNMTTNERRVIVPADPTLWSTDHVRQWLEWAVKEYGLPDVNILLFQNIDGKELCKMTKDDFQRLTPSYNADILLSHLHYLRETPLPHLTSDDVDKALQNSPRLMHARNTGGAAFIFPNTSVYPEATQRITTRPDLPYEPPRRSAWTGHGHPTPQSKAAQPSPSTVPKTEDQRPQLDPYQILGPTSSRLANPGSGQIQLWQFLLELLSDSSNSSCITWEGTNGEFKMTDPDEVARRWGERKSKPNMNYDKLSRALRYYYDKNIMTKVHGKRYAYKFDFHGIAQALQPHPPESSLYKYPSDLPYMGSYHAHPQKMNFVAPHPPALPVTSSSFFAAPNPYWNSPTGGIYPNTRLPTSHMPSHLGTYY
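His-tagged ERG Ets domain (1 uM in the protein solution; 300mM KCl, 50mM Tris-HCl, 1mM EDTA, 1mM DTT, pH 7.5) received compound, then a probe mix of 5 nM fluorescein-DNA and 100nM Texas-615-DNA. Fluorescence polarization was read for both dyes.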
* marks the source's active call; other numbers are inactive results; [ ] = remark or other dose. This excerpt belongs to a sample that is enriched for hits. Unless noted, calls come from the whole dose curve; as a rule, active = well fitted curve in the direction sought with a large enough effect; inconclusive = small, poorly fitted or top-dose-only effect, or another doubt; inactive = no such curve, though single readings can be large; an effect the other way counts as inactive or inconclusive.

Screening C=C[C@@]1(C)CC[C@H]2C(=CC[C@@H]3[C@]2(C)CCC[C@@]3(C)C(=O)O)C1 returned RORgamma inh -68% and Gal4-VP16 FLuc 0%.
`Cc1noc(C)c1NC(=O)N(C)C[C@@H]1OCc2cnnn2CCCC(=O)N([C@@H](C)CO)C[C@@H]1C` gave Integrin act MD 4%.
`CCOC(=O)N1CCN(C(=O)CN(c2ccc(C)cc2C)S(=O)(=O)c2ccccc2)CC1` gave ERG-DNA inh -3%.
NS(=O)(=O)c1ccc(CCNC(=O)COC(=O)/C=C/c2cc(Br)ccc2F)cc1 was read as Giardia kill 1, Integrin act MD 28% and ERG-DNA inh 17%.
Screening CC(NC(=O)c1ccco1)c1cccc2ccccc12 (centres undefined) returned Giardia kill -19, RORgamma inh 4%, Integrin act MD -22%, Gal4-VP16 FLuc -7% and ERG-DNA inh 0%.
`COC(=O)c1cccc(C23CC4(C2)[C@H](CN(CC2CCCCC2)[C@@H]4c2ccccc2)C3c2ccc(C(F)(F)F)cc2)c1` (some centres undefined) gave RORgamma inh -11% and Gal4-VP16 FLuc 3%.
For S=C(NCCc1ccc(Cl)cc1)NCc1ccccc1 the results were Giardia kill 31, RORgamma inh inconclusive, Integrin act MD 14%, Gal4-VP16 FLuc inconclusive and ERG-DNA inh 0%.
`O=C(NC(=S)Nc1cccc(Cl)c1N1CCOCC1)c1cccs1` gave Giardia kill 7, RORgamma inh 3.2µM*, Integrin act MD -8%, Gal4-VP16 FLuc 18µM* and ERG-DNA inh -12%.
Screening CCN(CC)S(=O)(=O)c1ccc2c(c1)N(CC(=O)N1CCN(c3ccc(OC)cc3)CC1)C(=O)CO2 returned ERG-DNA inh -4%.
Screening O=C(Nc1nc(-c2cccs2)cs1)C1CC(=O)N(c2ccc3c(c2)OCCO3)C1 (centres undefined) returned Giardia kill -27.
For CN1CCN(C(=S)NC(=O)c2cccc([N+](=O)[O-])c2)CC1 the results were Giardia kill 8, RORgamma inh 1µM*, Integrin act MD inconclusive, Gal4-VP16 FLuc 1.3µM* and ERG-DNA inh -2%.
For CCOC(=O)N1CCN(S(=O)(=O)c2ccc(C(=O)Nc3nnc(CC)o3)cc2)CC1 the results were Giardia kill 11, RORgamma inh inconclusive, Integrin act MD -3%, Gal4-VP16 FLuc inconclusive and ERG-DNA inh -17%.
For O=C(C[n+]1ccccc1)Nc1ccccc1Br the results were Giardia kill -23, RORgamma inh 1.3µM*, Integrin act MD 10%, Gal4-VP16 FLuc 2.8µM* and ERG-DNA inh -7%.
For O=C(NCC1CC1)c1ccc2nc(-c3ccoc3)c(-c3ccoc3)nc2c1 the results were Giardia kill -5.
`S=C(Nc1ccc2c(c1)OCO2)N1CCN(Cc2ccco2)CC1` gave Giardia kill inconclusive, RORgamma inh 11µM*, Integrin act MD 25%, Gal4-VP16 FLuc 11µM* and ERG-DNA inh 16%.
Screening O=C(NC(=S)NCC1CCCO1)c1ccccc1[N+](=O)[O-] (centres undefined) returned Giardia kill -26, RORgamma inh 10µM*, Integrin act MD 0%, Gal4-VP16 FLuc -11% and ERG-DNA inh 113%.
`Fc1ccc(-c2ccnc(=S)[nH]2)cc1` gave Giardia kill 4, RORgamma inh 3.5µM*, Integrin act MD -19% and Gal4-VP16 FLuc 2.8µM*.
For COc1ccc(Cl)cc1NC(=S)NCCc1ccc(F)cc1 the results were Giardia kill -8, RORgamma inh 14µM*, Integrin act MD 4%, Gal4-VP16 FLuc 18µM* and ERG-DNA inh 4%.
C=CCc1c(C)nc(C)nc1N/N=C/c1ccccc1O was read as Giardia kill 1, RORgamma inh inconclusive, Integrin act MD 6%, Gal4-VP16 FLuc 5µM* and ERG-DNA inh -2%.
`CCc1ccc(-n2c(SCC(=O)c3ccc4c(c3)NC(=O)CO4)nc3ccccc3c2=O)cc1` gave Giardia kill 7, RORgamma inh 2.5µM*, Integrin act MD -19%, Gal4-VP16 FLuc -1% and ERG-DNA inh -1%.
For Cc1ccccc1NC(=S)N(Cc1ccccc1)Cc1cccs1 the results were Giardia kill -22, RORgamma inh 10µM*, Integrin act MD 1%, Gal4-VP16 FLuc -9% and ERG-DNA inh -1%.
For Cc1ccc(S(=O)(=O)NCCn2cnc([N+](=O)[O-])n2)cc1 the results were Giardia kill -12, RORgamma inh -23%, Integrin act MD 4%, Gal4-VP16 FLuc -2% and ERG-DNA inh 0%.
Screening CCc1sc(C(=O)Nc2cccnc2)cc1Br returned Giardia kill 12, RORgamma inh 24%, Integrin act MD inconclusive, Gal4-VP16 FLuc 16% and ERG-DNA inh 1%.
CCN(CC)S(=O)(=O)c1cccc(NC(=O)C(=O)c2c(-c3ccccc3)cc3ccccn23)c1 was read as Giardia kill -26, RORgamma inh 7.9µM*, Integrin act MD -21%, Gal4-VP16 FLuc -1% and ERG-DNA inh -3%.
Screening CC1CCC(N2CC(=O)N(C3CCCC3)C(c3ccc(Cl)cc3)C2=O)CC1 (centres undefined) returned ERG-DNA inh 2%.
`COc1ccc2c(COC(=O)CNC(=O)C34CC5CC(CC(C5)C3)C4)cc(=O)oc2c1` gave Giardia kill 8, RORgamma inh 3%, Integrin act MD -10%, Gal4-VP16 FLuc -9% and ERG-DNA inh 0%.
Screening N#C/C(=C(/O)COc1ccc(Br)cc1)c1nnc2n1CCCCC2 returned Giardia kill -5, RORgamma inh -21%, Integrin act MD inconclusive, Gal4-VP16 FLuc inconclusive and ERG-DNA inh -10%.
Screening CCOc1ccccc1NC(=S)NC(=O)CCCOc1ccc(Cl)cc1Cl returned Giardia kill 3, RORgamma inh 5µM*, Integrin act MD 7% and Gal4-VP16 FLuc 22µM*.
For O=C(Cc1ccc(Cl)cc1)NNC(=S)NC(=O)c1cccs1 the results were Giardia kill 3, RORgamma inh -42%, Integrin act MD 20%, Gal4-VP16 FLuc -8% and ERG-DNA inh -9%.
Screening CCc1ccc([C@@H]2CC=C(C(=O)O)CN2S(=O)(=O)c2ccc(C)cc2)cc1 returned Giardia kill -26, Integrin act MD 14% and ERG-DNA inh -4%.
Cc1ccc(NC(=O)C(=O)Nc2ccccn2)cc1 was read as Giardia kill inconclusive, RORgamma inh 6.3µM*, Integrin act MD -23%, Gal4-VP16 FLuc 5.6µM* and ERG-DNA inh 0%.
`COc1ccccc1/C=C/C(=O)NC(=S)Nc1ccc(S(=O)(=O)N(C)c2ccccc2)cc1` gave Giardia kill 6, RORgamma inh 13µM*, Integrin act MD -14%, Gal4-VP16 FLuc 5% and ERG-DNA inh -8%.
`COc1ccc(CNC(=S)N/N=C/c2ccc(OC)c(OC)c2)cc1` gave Giardia kill 28, RORgamma inh 11µM*, Integrin act MD 15%, Gal4-VP16 FLuc inconclusive and ERG-DNA inh 4%.
